Values without a mark were called inactive. Results filed as inconclusive are left out. A call without a number means that no potency is given here. Active and inactive are the calls of the source. Unless noted, the call rests on the fitted dose curve.
Key:
[1] = Nuclear factor erythroid 2-related factor 2/antioxidant responsive element (Nrf2/ARE) small molecule agonists: qHTS cell viability counter screen in human keratinocytes (AID 1919968; active means well fitted curve in the direction sought with a large enough effect in the repeat runs; an effect the other way counts as inactive or inconclusive; further: nearly all actives have a fitted effect of over 55% in size; further: potency means the concentration at half of the fitted maximal effect)
Procedure, shortened: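 HaCaT ARE reporter line, 1,500 cells/well; 5 h settle, 37 C/5% CO2; cpd in DMSO pinned; 23 h exposure; CellTiter-Fluor, 1 h; fluorescence.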

[2] = Nuclear factor erythroid 2-related factor 2/antioxidant responsive element (Nrf2/ARE) small molecule agonists: luciferase reporter gene qHTS assay in human keratinocytes (AID 1919969); further: nearly all actives have a fitted effect of over 35% in size
[3] = molecular target: Gonadotropin-releasing hormone receptor (Homo sapiens) (UniProt P30968); test: Human gonadotropin-releasing hormone receptor (GnRHR) small molecule agonists, calcium flux assay in GnRHR-HEK293 cells (AID 1920063); further: nearly all actives have a fitted effect of over 35% in size
Sequence of Gonadotropin-releasing hormone receptor (Homo sapiens) (P30968 whole entry, looked up): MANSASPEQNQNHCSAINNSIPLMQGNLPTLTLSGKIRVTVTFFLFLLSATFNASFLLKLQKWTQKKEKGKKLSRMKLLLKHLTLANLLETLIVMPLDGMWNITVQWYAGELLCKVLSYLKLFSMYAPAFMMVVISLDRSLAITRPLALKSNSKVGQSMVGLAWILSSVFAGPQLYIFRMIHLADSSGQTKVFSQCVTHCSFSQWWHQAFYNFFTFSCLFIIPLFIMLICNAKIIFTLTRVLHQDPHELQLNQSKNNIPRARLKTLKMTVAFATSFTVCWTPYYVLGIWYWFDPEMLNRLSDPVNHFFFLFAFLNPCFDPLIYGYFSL
Procedure, shortened: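 GnRHR-HEK293, 1500 cells/well, 18 h 37 C/5% CO2; Ca dye 1 h 37 C; cpd pinned (DMSO), agonist mode; kinetic FL 480/540, 3 min, 1 s reads; 15 conc, n=3.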

[4] = molecular target: KiSS-1 receptor (Homo sapiens) (UniProt Q969F8); test: Human kisspeptin (KISS1R) small molecule agonists, calcium flux assay in KISS1R-HEK293 cells (AID 1920064; active means well fitted curve in the direction sought with a large enough effect in the repeat runs; an effect the other way counts as inactive or inconclusive)
Sequence of KiSS-1 receptor (Homo sapiens) (Q969F8 whole entry, looked up): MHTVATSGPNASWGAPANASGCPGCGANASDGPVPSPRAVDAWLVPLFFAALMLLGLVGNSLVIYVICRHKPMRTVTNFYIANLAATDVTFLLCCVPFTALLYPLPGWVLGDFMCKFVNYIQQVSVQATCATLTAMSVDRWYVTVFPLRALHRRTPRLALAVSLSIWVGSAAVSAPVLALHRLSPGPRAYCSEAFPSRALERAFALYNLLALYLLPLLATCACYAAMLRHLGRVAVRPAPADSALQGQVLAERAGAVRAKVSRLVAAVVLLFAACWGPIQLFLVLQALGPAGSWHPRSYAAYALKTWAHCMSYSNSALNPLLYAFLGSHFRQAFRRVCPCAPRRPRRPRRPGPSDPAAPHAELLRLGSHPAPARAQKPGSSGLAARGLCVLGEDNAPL
Procedure, shortened: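 Stable human KISS1R HEK293 line; 18 h plating, 37 C/5% CO2; calcium dye 1 h 37 C; compound pin transfer; kinetic fluorescence Ex/Em 480/540, 3 min.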

[5] = G protein-coupled receptor (GPCR) small molecule agonists, calcium flux assay: HEK293 wild type cell line counter screen (AID 1920065)
Procedure, shortened: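 Kinetic fluorescence at Ex/Em 480/540, recorded every second over 3 min, served as the read-out after compound addition. Each compound was tested at 15 concentrations in triplicate on cells pre-loaded with calcium dye for 1 h.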

[6] = p53 small molecule agonists, cell-based qHTS assay with human liver microsomes (AID 1963577); further: potency means the concentration at half of the fitted maximal effect
Procedure, shortened: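 Steps: plate p53RE-bla cells, incubate 5 h at 37 C; add compound in DMSO; add microsomes (0.5 mg/mL final) and NADPH (0.5 mg/mL final); incubate 16 h at 37 C; add LiveBLAzer, 2 h RT; read fluorescence.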

[7] = p53 small molecule agonists, cell-based qHTS assay with rat liver microsomes (AID 1963578)
Procedure, shortened: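 Metabolic activation is supplied by rat liver microsomes with NADPH (each 0.5 mg/mL final). p53RE-bla cells incubate with compound 16 h at 37 C; reporter activity is measured by LiveBLAzer fluorescence.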

[8] = p53 small molecule agonists, cell-based qHTS assay with human liver microsomes: qHTS cell viability counter screen (AID 1963579); further: nearly all actives have a fitted effect of over 45% in size; further: potency means the concentration at half of the fitted maximal effect
Procedure, shortened: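 After the 460/530 nm beta-lactamase read, CellTiter-Glo was added to the same wells and luminescence measured after 30 min at room temperature, giving viability of p53RE-bla cells treated 16 h with compounds plus microsomes and NADPH.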

[9] = p53 small molecule agonists, cell-based qHTS assay with rat liver microsomes: qHTS cell viability counter screen (AID 1963580); further: nearly all actives have a fitted effect of over 45% in size; further: potency means the concentration at half of the fitted maximal effect
Procedure, shortened: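 HCT-116 p53RE-bla, 4,000 cells/well, 5 h pre-incubation; cpd + rat liver microsomes 0.5 mg/mL + NADPH 0.5 mg/mL (final); 16 h, 37 C; CellTiter-Glo, 30 min RT; luminescence.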

[10] = p53 small molecule agonists, cell-based qHTS assay: qHTS cell viability counter screen (AID 1963581); further: nearly all actives have a fitted effect of over 45% in size; further: potency means the concentration at half of the fitted maximal effect
Procedure, shortened: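 HCT-116 p53RE-bla cells, 4,000/well, plated 5 h before compound pin transfer; 16 h at 37 C; bla substrate 2 h RT; then CellTiter-Glo, 30 min RT, luminescence.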

[11] = molecular target: 5-hydroxytryptamine receptor 2A (Homo sapiens) (UniProt P28223); test: 5-hydroxytryptamine receptor 2A (HTR2A) small molecule antagonists, cell-based qHTS assay (AID 1963586); further: nearly all actives have a fitted effect of over 45% in size; further: potency means the concentration at half of the fitted maximal effect
Sequence of 5-hydroxytryptamine receptor 2A (Homo sapiens) (P28223 whole entry, looked up): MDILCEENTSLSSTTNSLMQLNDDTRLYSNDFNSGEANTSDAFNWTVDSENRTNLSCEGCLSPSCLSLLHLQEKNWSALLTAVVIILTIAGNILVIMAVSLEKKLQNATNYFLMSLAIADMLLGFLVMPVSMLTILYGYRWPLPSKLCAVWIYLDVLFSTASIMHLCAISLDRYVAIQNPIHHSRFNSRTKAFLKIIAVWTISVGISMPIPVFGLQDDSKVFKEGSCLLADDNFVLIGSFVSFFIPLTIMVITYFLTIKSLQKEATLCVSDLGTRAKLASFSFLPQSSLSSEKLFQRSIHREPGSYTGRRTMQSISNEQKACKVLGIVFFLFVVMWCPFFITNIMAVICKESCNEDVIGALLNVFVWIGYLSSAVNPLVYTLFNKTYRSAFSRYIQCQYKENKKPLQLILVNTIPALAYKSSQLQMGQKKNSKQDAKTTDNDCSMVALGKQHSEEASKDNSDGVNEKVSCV
Procedure, shortened: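 Antagonist-mode intracellular calcium assay: DOI (4 nM) added after 5 min compound pre-incubation at room temperature to dye-loaded HTR2A-CHO cells. Fluorescence followed for 3 min, sampled every second.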

[12] = molecular target: 5-hydroxytryptamine receptor 2A (Homo sapiens) (UniProt P28223); test: 5-hydroxytryptamine receptor 2A (HTR2A) small molecule agonists, cell-based qHTS assay (AID 1963587); further: nearly all actives have a fitted effect of over 30% in size; further: potency means the concentration at half of the fitted maximal effect
Procedure, shortened: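 Kinetic calcium-flux fluorescence (2 min, 1 sec intervals) after compound addition in agonist mode. HTR2A-CHO cells were cultured 18 h, then dye-loaded 1 h at 37 C.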

[13] = molecular target: Muscarinic acetylcholine receptor M1 (Homo sapiens) (UniProt P11229); test: Cholinergic receptor muscarinic 1 (CHRM1) small molecule antagonists, cell-based qHTS assay (AID 1963588); further: nearly all actives have a fitted effect of over 40% in size; further: potency means the concentration at half of the fitted maximal effect
Sequence of Muscarinic acetylcholine receptor M1 (Homo sapiens) (P11229 whole entry, looked up): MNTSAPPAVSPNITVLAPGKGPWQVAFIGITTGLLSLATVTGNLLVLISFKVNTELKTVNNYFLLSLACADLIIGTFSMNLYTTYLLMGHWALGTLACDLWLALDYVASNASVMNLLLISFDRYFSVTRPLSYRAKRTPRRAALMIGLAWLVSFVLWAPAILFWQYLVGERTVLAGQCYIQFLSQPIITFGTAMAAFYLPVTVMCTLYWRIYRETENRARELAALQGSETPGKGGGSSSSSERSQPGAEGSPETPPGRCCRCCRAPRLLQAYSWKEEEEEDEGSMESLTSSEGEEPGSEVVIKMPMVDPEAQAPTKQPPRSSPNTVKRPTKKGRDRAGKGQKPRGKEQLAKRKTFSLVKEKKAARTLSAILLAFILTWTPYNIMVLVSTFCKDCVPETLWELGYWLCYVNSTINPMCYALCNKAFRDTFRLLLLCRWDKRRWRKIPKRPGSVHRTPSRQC
Procedure, shortened: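 CHRM1-CHO calcium-flux assay, antagonist mode. Cells were seeded 18 h, dye-loaded 1 h at 37 C and given compound for 5 min at RT, then acetylcholine was added at 50nM. FDSS fluorescence was read 3 min; 15 concentrations, three runs.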

[14] = molecular target: Muscarinic acetylcholine receptor M1 (Homo sapiens) (UniProt P11229); test: Cholinergic receptor muscarinic 1 (CHRM1) small molecule agonists, cell-based qHTS assay (AID 1963589); further: nearly all actives have a fitted effect of over 35% in size; further: potency means the concentration at half of the fitted maximal effect
Procedure, shortened: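 Human M1 in stable CHO line; 18 h plating, 1 h dye load 37 C; cpd added (agonist mode); Ca2+ fluorescence kinetic read, 1 s intervals; 15 conc, 3 runs.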

[15] = molecular target: Beta-2 adrenergic receptor (Homo sapiens) (UniProt P07550); test: Adrenergic beta2 receptor (ADRB2) small molecule antagonists, cell-based qHTS assay (AID 1963592); further: nearly all actives have a fitted effect of over 50% in size; further: potency means the concentration at half of the fitted maximal effect
Sequence of Beta-2 adrenergic receptor (Homo sapiens) (P07550 whole entry, looked up): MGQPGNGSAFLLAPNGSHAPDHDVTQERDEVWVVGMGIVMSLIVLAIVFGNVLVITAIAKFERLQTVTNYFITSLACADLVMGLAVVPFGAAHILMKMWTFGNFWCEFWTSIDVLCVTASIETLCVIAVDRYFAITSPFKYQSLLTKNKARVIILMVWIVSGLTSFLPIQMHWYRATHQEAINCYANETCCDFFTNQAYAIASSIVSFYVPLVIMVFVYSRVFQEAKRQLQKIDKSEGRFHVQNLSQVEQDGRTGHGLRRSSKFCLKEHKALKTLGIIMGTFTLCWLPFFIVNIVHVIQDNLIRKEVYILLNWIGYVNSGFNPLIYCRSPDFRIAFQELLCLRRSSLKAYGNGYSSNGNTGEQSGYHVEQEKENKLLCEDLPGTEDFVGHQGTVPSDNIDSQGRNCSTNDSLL
Procedure, shortened: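 Cells (CHO, stable ADRB2 overexpression) incubated 18-20hr at 37C; compounds added from DMSO; agonist mix (1nM isoproterenol, 100uM IBMX, 25uM Ro-20-1724) added; 0.5hr RT; d2-cAMP and anti-cAMP-cryptate added; 1hr RT; 665/615 nm read.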

[16] = molecular target: D(2) dopamine receptor (Homo sapiens) (UniProt P14416); test: Dopamine D2 receptor (DRD2) small molecule agonists, cell-based qHTS assay (AID 1963594); further: nearly all actives have a fitted effect of over 35% in size
Sequence of D(2) dopamine receptor (Homo sapiens) (P14416 whole entry, looked up): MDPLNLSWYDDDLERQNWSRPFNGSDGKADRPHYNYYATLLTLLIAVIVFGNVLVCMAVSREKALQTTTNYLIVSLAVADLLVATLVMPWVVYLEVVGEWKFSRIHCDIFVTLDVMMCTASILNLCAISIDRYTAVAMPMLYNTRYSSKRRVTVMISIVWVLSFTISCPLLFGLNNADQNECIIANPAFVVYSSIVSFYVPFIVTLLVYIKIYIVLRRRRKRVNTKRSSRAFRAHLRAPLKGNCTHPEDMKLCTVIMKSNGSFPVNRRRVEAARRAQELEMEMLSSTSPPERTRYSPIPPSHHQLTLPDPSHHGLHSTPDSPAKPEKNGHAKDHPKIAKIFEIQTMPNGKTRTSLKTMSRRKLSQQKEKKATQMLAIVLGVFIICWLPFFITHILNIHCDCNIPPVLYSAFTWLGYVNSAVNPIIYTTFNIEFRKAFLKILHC
Procedure, shortened: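 cAMP accumulation in DRD2-HEK293 cells measured by HTRF after 1 h detection; compounds added 10 min before NKH477 (200nM […]) forskolin-analogue stimulation, 30 min at room temperature, with Ro20-1724 present at 0.1 mM final.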

[17] = molecular target: D(2) dopamine receptor (Homo sapiens) (UniProt P14416); test: Dopamine D2 receptor (DRD2) small molecule antagonists, cell-based qHTS assay (AID 1963595; active means well fitted inhibition curve with a large enough effect in the signal ratio in the repeat runs, with a control signal flat; the % refers to the signal ratio; further: potency means the concentration at half of the fitted maximal effect)
Procedure, shortened: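 HTRF cAMP read-out at 665 and 620 nm emission (340 nm excitation). Antagonist mode: compounds were tested against 12 nM quinpirole in DRD2-HEK293 cells, with 200 nM NKH477 raising cAMP and 0.1 mM Ro20-1724 blocking its breakdown.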

[18] = cAMP Responsive Elements (CRE) small molecule agonists, cell-based qHTS assay (AID 1963590)
Procedure, shortened: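 HEK 293T CRE-bla, 2,000 cells/well, 18 h preincubation 37 C/5% CO2; cpds (DMSO) pinned, 3 h; LiveBLAzer B/G FRET substrate, 2 h RT.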

[19] = cAMP Responsive Elements (CRE) small molecule antagonists, cell-based qHTS assay (AID 1963591; active means well fitted inhibition curve with a large enough effect in the signal ratio in the repeat runs, not every such curve was filed as active; the % refers to the signal ratio)
Procedure, shortened: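 Beta-lactamase reporter read by FRET substrate (LiveBLAzer B/G) after 2 h at room temperature. CRE-bla HEK293T cells had received compound plus 0.25 uM (final) NKH477 for 3 h at 37 °C.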

[20] = molecular target: Beta-2 adrenergic receptor (Homo sapiens) (UniProt P07550); test: Adrenergic beta2 receptor (ADRB2) small molecule agonists, cell-based qHTS assay (AID 1963593);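 further: CHO cells stably overexpressing human ADRB2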
Procedure, shortened: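 CHO cells stably over-expressing ADRB2 were plated overnight at 37C, then dosed with compounds plus a stimulation mix containing 100uM IBMX and 25uM Ro-20-1724 for 0.5hr at room temperature. cAMP was measured by HTRF competition, 1hr.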

SMILES | Potency [1] | Potency [2] | Potency [3] | outcome [4] | outcome [5] | Potency [6] | Potency [7] | Potency [8] | Potency [9] | Potency [10] | Potency [11] | Potency [12] | Potency [13] | Potency [14] | Potency [15] | Potency [16] | Potency [17] | Potency [18] | Potency [19] | Potency [20]
Cc1cc(O)c(C(C)(C)C)cc1Sc1cc(C(C)(C)C)c(O)cc1C | 13.7 µM (active) | inactive | inactive | inactive | inactive | inactive | inactive | 9.11 µM (active) | 20.4 µM (active) | 5.75 µM (active) | inactive | 43.6 µM (active) | 26.5 µM (active) | 48.9 µM (active) | 27.3 µM (active) | inactive | 21.6 µM (active) |  |  | 
O=C(O)Cc1ccc2c(c1)C(=O)c1ccccc1CO2 | inactive | inactive | inactive | inactive | inactive | inactive | inactive | inactive | inactive | inactive | inactive | inactive | inactive | inactive | inactive | inactive | inactive |  |  | 
Cc1cc(SC2=C(O)C[C@@](CCc3ccc(N)cc3)(C(C)C)OC2=O)c(C(C)(C)C)cc1CO | inactive | inactive | inactive | inactive | inactive | inactive | inactive | inactive | inactive | inactive | inactive | inactive | inactive | inactive | inactive | inactive | inactive |  |  | 
C=CCNc1nc(NCC=C)nc(N2CCN(C(c3ccc(F)cc3)c3ccc(F)cc3)CC2)n1 | 4.22 µM (active) | inactive | inactive | inactive | inactive | inactive | inactive | inactive | inactive | inactive | 5.16 µM (active) | 2.68 µM (active) | inactive | inactive | 11.9 µM (active) | inactive | inactive | inactive | inactive | 
CCCCCCCC[P+](CCCCCCCC)(CCCCCCCC)CCCCCCCC | 4.83 µM (active) | inactive | inactive | inactive | inactive | inactive | inactive | 8.09 µM (active) | 20.3 µM (active) | 2.56 µM (active) | inactive | 24.4 µM (active) | inactive | inactive | inactive | inactive | 13.6 µM (active) |  |  | 
COCCCCCCCCOCCC[Si](C)(O[Si](C)(C)C)O[Si](C)(C)C | 61.1 µM (active) | inactive | inactive | inactive | inactive | inactive | inactive | inactive | inactive | inactive | inactive | inactive | inactive | inactive | inactive | inactive | inactive |  |  | inactive
Clc1ccc2n[nH]nc2c1 | inactive | inactive | inactive | inactive | inactive | 28.9 µM (active) | inactive | inactive | inactive | inactive | inactive | inactive | inactive | inactive | inactive | inactive | inactive | inactive |  | inactive

— PubChem BioAssay (Tox21)
